Source: PubChem BioAssay (NCI)
This is part of a sample that, as a whole, favours compounds with a hit. Of some 79,000 tested, about 15% had one in any assay. Values without a mark were called inactive. Active and inactive are the calls of the source. Rule as the data show it: active = growth inhibition above about 70%; inactive = the rest.

Tests used:
[1] = NCI Yeast Anticancer Drug Screen. Data for the rad52 strain (AID 147);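 also: 0% = growth of vehicle-treated control cultures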; settings: S. cerevisiae rad52 mutant growth inhibition, hits give high values
Method in brief: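 Genetically altered yeast (DNA damage repair defect) treated with compound; inhibition calculated relative to vehicle.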

[2] = NCI Yeast Anticancer Drug Screen. Data for the wt1 strain (AID 149);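 also: 0% = growth of vehicle-treated wt1 cultures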; settings: S. cerevisiae wt1 strain (SPY 50644) growth inhibition, hits give high values
Method in brief: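 Measured: growth of wt1 yeast under compound versus vehicle treatment, reported as inhibition.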

[3] = NCI Yeast Anticancer Drug Screen. Data for the rad50EPP+ strain (AID 151);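 also: 0% = growth of vehicle-treated control cultures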; settings: S. cerevisiae rad50 mutant strain, hits give high values
Method in brief: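 Strain rad50EPP+; compound exposure; % growth inhibition vs vehicle.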

[4] = NCI Yeast Anticancer Drug Screen. Data for the mgt1 strain (AID 153); settings: S. cerevisiae mgt1 mutant growth inhibition, hits give high values
Method in brief: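 Read-out: yeast growth inhibition vs vehicle control. Strain mgt1, drawn from a panel altered in DNA damage repair or cell cycle control.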

[5] = NCI Yeast Anticancer Drug Screen. Data for the rad50 strain (AID 155);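 also: 0% = growth of vehicle-only cultures of the same strain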; settings: S. cerevisiae rad50 strain growth inhibition, hits give high values
Method in brief: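 Growth of the mutant yeast was measured after compound exposure and referenced to vehicle-treated cultures.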

[6] = NCI Yeast Anticancer Drug Screen. Data for the mec2-1 strain (AID 157); settings: S. cerevisiae mec2-1 strain, hits give high values
Method in brief: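 Cells of the genetically defined mec2-1 yeast strain are incubated with test compound. Inhibition of growth is calculated against vehicle-treated controls.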

[7] = NCI Yeast Anticancer Drug Screen. Data for the rad14 strain (AID 159);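 also: 0% = growth of vehicle-treated control cultures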; settings: S. cerevisiae rad14 strain growth inhibition, hits give high values
Method in brief: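 Here, inhibition of yeast growth was measured after compound exposure, using a strain with a genetic defect in DNA damage repair and vehicle-treated cultures as the reference.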

[8] = NCI Yeast Anticancer Drug Screen. Data for the sgs1 mgt1 strain (AID 161);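 also: 0% = growth of cultures given vehicle only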; settings: S. cerevisiae sgs1 mgt1 strain, hits give high values
Method in brief: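 Read-out: growth inhibition vs vehicle controls. Cells: mutant yeast strain deficient in DNA damage repair.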

[9] = NCI Yeast Anticancer Drug Screen. Data for the CLN2oe strain (AID 163);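 also: 0% = growth of vehicle-only control cultures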; settings: S. cerevisiae CLN2oe strain, hits give high values
Method in brief: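 Strain altered in cell-cycle control, incubated with compound; growth compared to solvent-treated controls.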

[10] = NCI Yeast Anticancer Drug Screen. Data for the cln2 rad14 strain (AID 165);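 also: 0% = growth equal to vehicle treated cultures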; settings: S. cerevisiae cln2 rad14 strain, hits give high values
Method in brief: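 The screen exposed genetically defined yeast (cln2 rad14) to test compounds and scored growth inhibition relative to vehicle-treated controls.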

[11] = NCI Yeast Anticancer Drug Screen. Data for the bub3 strain (AID 167); settings: S. cerevisiae bub3 mutant strain, hits give high values
Method in brief: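 Whole-cell yeast assay. The mutant strain was incubated with compounds, and growth inhibition was determined by comparison with vehicle-treated cells.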

[12] = NCI Yeast Anticancer Drug Screen. Data for the wt2 strain (AID 169);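 also: 0% = growth of vehicle-treated yeast cultures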; settings: S. cerevisiae wt2 strain growth inhibition, hits give high values
Method in brief: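 Steps: yeast strain treated with compound; growth recorded; inhibition calculated relative to cultures given vehicle alone.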

[13] = NCI Yeast Anticancer Drug Screen. Data for the mlh1 strain (AID 171);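 also: 0% = growth of vehicle-treated control cultures of the same strain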; settings: S. cerevisiae mlh1 strain growth inhibition, hits give high values
Method in brief: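 Yeast screen: mutant strain plus compound, growth scored against vehicle control wells.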

[14] = NCI Yeast Anticancer Drug Screen. Data for the sgs1 strain (AID 173);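 also: 0% = growth of vehicle-only control cultures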; settings: S. cerevisiae sgs1 mutant, hits give high values
Method in brief: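 Inhibition of yeast growth served as the measure. The mutant strain was treated with each compound, and growth was normalised to cultures receiving vehicle alone.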

[15] = NCI Yeast Anticancer Drug Screen. Data for the mlh1 rad18 strain (AID 175); settings: S. cerevisiae mlh1 rad18 strain growth inhibition, hits give high values
Method in brief: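 Compound-treated yeast growth, normalised to vehicle controls. Strain bears defined DNA repair mutations.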

[16] = NCI Yeast Anticancer Drug Screen. Data for the rad18 strain (AID 177); settings: S. cerevisiae rad18 mutant growth inhibition, hits give high values
Method in brief: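 Inhibition values reflect reduced yeast growth compared with vehicle-treated controls, using a strain engineered with a DNA damage repair defect.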

[17] = at 5.0 µM (retest, dose inferred, filed as 0.5)
[18] = at 50.0 µM (retest, dose inferred, filed as 5.0)

CCOC(=O)C1N=[N+](c2ccccc2)C(=O)/C1=C\n1c(=S)[nH]c2ccc([N+](=O)[O-])cc21 (stereo unspecified)
growth inhibition ([1]; at 1.2 µM): 0%
growth inhibition ([1]; at 3.7 µM): 1%
growth inhibition ([1]; at 11.0 µM): 2%
growth inhibition ([1]; at 33.0 µM): 0%
growth inhibition ([1]; at 100.0 µM): 9%
growth inhibition ([2]; at 1.2 µM): 1%
growth inhibition ([2]; at 3.7 µM): 3%
growth inhibition ([2]; at 11.0 µM): 2%
growth inhibition ([2]; at 33.0 µM): 3%
growth inhibition ([2]; at 100.0 µM): 6%
growth inhibition ([3]; at 1.2 µM): 0%
growth inhibition ([3]; at 3.7 µM): 1%
growth inhibition ([3]; at 11.0 µM): 4%
growth inhibition ([3]; at 33.0 µM): 2%
growth inhibition ([3]; at 100.0 µM): 6%
growth inhibition ([4]; at 1.2 µM): -1%
growth inhibition ([4]; at 3.7 µM): -1%
growth inhibition ([4]; at 11.0 µM): 0%
growth inhibition ([4]; at 33.0 µM): -11%
growth inhibition ([4]; at 100.0 µM): 5%
growth inhibition ([5]; at 1.2 µM): -6%
growth inhibition ([5]; at 3.7 µM): -14%
growth inhibition [5, 17]: 21%
growth inhibition ([5]; at 11.0 µM): -18%
growth inhibition ([5]; at 33.0 µM): 3%
growth inhibition [5, 18]: 94% (active)
growth inhibition ([5]; at 50.0 µM): 5.15%
growth inhibition ([5]; at 100.0 µM): 7%
growth inhibition ([6]; at 1.2 µM): 1%
growth inhibition ([6]; at 3.7 µM): 1%
growth inhibition [6, 17]: 13%
growth inhibition ([6]; at 11.0 µM): 2%
growth inhibition ([6]; at 33.0 µM): 7%
growth inhibition [6, 18]: 96% (active)
growth inhibition ([6]; at 50.0 µM): 17.2%
growth inhibition ([6]; at 100.0 µM): 9%
growth inhibition ([7]; at 1.2 µM): 0%
growth inhibition ([7]; at 3.7 µM): -2%
growth inhibition ([7]; at 11.0 µM): 1%
growth inhibition ([7]; at 33.0 µM): 2%
growth inhibition ([7]; at 100.0 µM): 8%
growth inhibition [8, 17]: -4%
growth inhibition [8, 18]: 63%
growth inhibition ([8]; at 50.0 µM): 19.9%
growth inhibition ([9]; at 1.2 µM): 1%
growth inhibition ([9]; at 3.7 µM): -1%
growth inhibition ([9]; at 11.0 µM): -1%
growth inhibition ([9]; at 33.0 µM): 4%
growth inhibition ([9]; at 100.0 µM): 3%
growth inhibition [10, 17]: 53%
growth inhibition [10, 18]: 95% (active)
growth inhibition ([10]; at 50.0 µM): 47.9%
growth inhibition ([11]; at 1.2 µM): -7%
growth inhibition ([11]; at 3.7 µM): 1%
growth inhibition [11, 17]: 97% (active)
growth inhibition ([11]; at 11.0 µM): 1%
growth inhibition ([11]; at 33.0 µM): 3%
growth inhibition [11, 18]: 99% (active)
growth inhibition ([11]; at 50.0 µM): 20.8%
growth inhibition ([11]; at 100.0 µM): 3%
growth inhibition ([12]; at 1.2 µM): 0%
growth inhibition ([12]; at 3.7 µM): 0%
growth inhibition ([12]; at 11.0 µM): -1%
growth inhibition ([12]; at 33.0 µM): 1%
growth inhibition ([12]; at 100.0 µM): 3%
growth inhibition ([13]; at 1.2 µM): 0%
growth inhibition ([13]; at 3.7 µM): 1%
growth inhibition ([13]; at 11.0 µM): 2%
growth inhibition ([13]; at 33.0 µM): 4%
growth inhibition ([13]; at 100.0 µM): 8%
growth inhibition ([14]; at 1.2 µM): 0%
growth inhibition ([14]; at 3.7 µM): 1%
growth inhibition ([14]; at 11.0 µM): -9%
growth inhibition ([14]; at 33.0 µM): 8%
growth inhibition ([14]; at 100.0 µM): 16%
growth inhibition [15, 17]: 24%
growth inhibition [15, 18]: 94% (active)
growth inhibition ([15]; at 50.0 µM): 5.05%
growth inhibition ([16]; at 1.2 µM): -2%
growth inhibition ([16]; at 3.7 µM): 1%
growth inhibition ([16]; at 11.0 µM): 3%
growth inhibition ([16]; at 33.0 µM): 7%
growth inhibition ([16]; at 100.0 µM): 15%

Cc1cc2c(cc1C)[n+]([O-])c(-c1nc3ccccc3s1)c(N)[n+]2[O-]
growth inhibition ([1]; at 1.2 µM): 2%
growth inhibition ([1]; at 3.7 µM): 10%
growth inhibition ([1]; at 11.0 µM): 20%
growth inhibition ([1]; at 33.0 µM): 35%
growth inhibition ([1]; at 100.0 µM): 88% (active)
growth inhibition ([2]; at 1.2 µM): 10%
growth inhibition ([2]; at 3.7 µM): 13%
growth inhibition ([2]; at 11.0 µM): 17%
growth inhibition ([2]; at 33.0 µM): 20%
growth inhibition ([2]; at 100.0 µM): 25%
growth inhibition ([3]; at 1.2 µM): 1%
growth inhibition ([3]; at 3.7 µM): 15%
growth inhibition ([3]; at 11.0 µM): 44%
growth inhibition ([3]; at 33.0 µM): 82% (active)
growth inhibition ([3]; at 100.0 µM): 97% (active)
growth inhibition ([4]; at 1.2 µM): 11%
growth inhibition ([4]; at 3.7 µM): 18%
growth inhibition ([4]; at 11.0 µM): 23%
growth inhibition ([4]; at 33.0 µM): 40%
growth inhibition ([4]; at 100.0 µM): 94% (active)
growth inhibition ([5]; at 1.2 µM): 0%
growth inhibition ([5]; at 3.7 µM): 10%
growth inhibition [5, 17]: 3%
growth inhibition ([5]; at 11.0 µM): 23%
growth inhibition ([5]; at 33.0 µM): 40%
growth inhibition [5, 18]: 58%
growth inhibition ([5]; at 50.0 µM): 87.8% (active)
growth inhibition ([5]; at 100.0 µM): 93% (active)
growth inhibition ([6]; at 1.2 µM): 11%
growth inhibition ([6]; at 3.7 µM): 21%
growth inhibition [6, 17]: 23%
growth inhibition ([6]; at 11.0 µM): 26%
growth inhibition ([6]; at 33.0 µM): 37%
growth inhibition [6, 18]: 79% (active)
growth inhibition ([6]; at 50.0 µM): 76% (active)
growth inhibition ([6]; at 100.0 µM): 97% (active)
growth inhibition ([7]; at 1.2 µM): 1%
growth inhibition ([7]; at 3.7 µM): 14%
growth inhibition ([7]; at 11.0 µM): 22%
growth inhibition ([7]; at 33.0 µM): 29%
growth inhibition ([7]; at 100.0 µM): 85% (active)
growth inhibition [8, 17]: 28%
growth inhibition [8, 18]: 89% (active)
growth inhibition ([8]; at 50.0 µM): 80.6% (active)
growth inhibition ([9]; at 1.2 µM): -1%
growth inhibition ([9]; at 3.7 µM): 5%
growth inhibition ([9]; at 11.0 µM): 18%
growth inhibition ([9]; at 33.0 µM): 10%
growth inhibition ([9]; at 100.0 µM): 25%
growth inhibition [10, 17]: 2%
growth inhibition [10, 18]: 41%
growth inhibition ([10]; at 50.0 µM): 81.5% (active)
growth inhibition ([11]; at 1.2 µM): 11%
growth inhibition ([11]; at 3.7 µM): 32%
growth inhibition [11, 17]: 47%
growth inhibition ([11]; at 11.0 µM): 46%
growth inhibition ([11]; at 33.0 µM): 53%
growth inhibition [11, 18]: 92% (active)
growth inhibition ([11]; at 50.0 µM): 93.7% (active)
growth inhibition ([11]; at 100.0 µM): 96% (active)
growth inhibition ([12]; at 1.2 µM): 14%
growth inhibition ([12]; at 3.7 µM): 18%
growth inhibition ([12]; at 11.0 µM): 18%
growth inhibition ([12]; at 33.0 µM): 21%
growth inhibition ([12]; at 100.0 µM): 58%
growth inhibition ([13]; at 1.2 µM): 6%
growth inhibition ([13]; at 3.7 µM): 14%
growth inhibition ([13]; at 11.0 µM): 17%
growth inhibition ([13]; at 33.0 µM): 20%
growth inhibition ([13]; at 100.0 µM): 55%
growth inhibition ([14]; at 1.2 µM): 10%
growth inhibition ([14]; at 3.7 µM): 21%
growth inhibition ([14]; at 11.0 µM): 24%
growth inhibition ([14]; at 33.0 µM): 39%
growth inhibition ([14]; at 100.0 µM): 79% (active)
growth inhibition [15, 17]: 33%
growth inhibition [15, 18]: 90% (active)
growth inhibition ([15]; at 50.0 µM): 94.9% (active)
growth inhibition ([16]; at 1.2 µM): 4%
growth inhibition ([16]; at 3.7 µM): 20%
growth inhibition ([16]; at 11.0 µM): 36%
growth inhibition ([16]; at 33.0 µM): 63%
growth inhibition ([16]; at 100.0 µM): 91% (active)
